From PubChem BioAssay (Tox21)
Results filed as inconclusive are left out. Activity calls are given as the source filed them. Unless noted, calls follow the shape of the dose curve; as a rule, active = well fitted curve in the direction sought with a large enough effect in the repeat runs; inconclusive = weak or mixed curves; inactive = no such curve, though single readings can be large; an effect the other way counts as inactive or inconclusive.

Assays:
[1] = target: Peroxisome proliferator-activated receptor gamma (Homo sapiens) (UniProt P37231); experiment: qHTS assay to identify small molecule antagonists of the peroxisome proliferator-activated receptor gamma (PPARg) signaling pathway (AID 743191; calls by dose curve; also: series mostly up to about 63 µM; nearly all actives have a fitted effect of over 30% in size)
Peroxisome proliferator-activated receptor gamma (Homo sapiens), sequence (P37231 whole entry, looked up): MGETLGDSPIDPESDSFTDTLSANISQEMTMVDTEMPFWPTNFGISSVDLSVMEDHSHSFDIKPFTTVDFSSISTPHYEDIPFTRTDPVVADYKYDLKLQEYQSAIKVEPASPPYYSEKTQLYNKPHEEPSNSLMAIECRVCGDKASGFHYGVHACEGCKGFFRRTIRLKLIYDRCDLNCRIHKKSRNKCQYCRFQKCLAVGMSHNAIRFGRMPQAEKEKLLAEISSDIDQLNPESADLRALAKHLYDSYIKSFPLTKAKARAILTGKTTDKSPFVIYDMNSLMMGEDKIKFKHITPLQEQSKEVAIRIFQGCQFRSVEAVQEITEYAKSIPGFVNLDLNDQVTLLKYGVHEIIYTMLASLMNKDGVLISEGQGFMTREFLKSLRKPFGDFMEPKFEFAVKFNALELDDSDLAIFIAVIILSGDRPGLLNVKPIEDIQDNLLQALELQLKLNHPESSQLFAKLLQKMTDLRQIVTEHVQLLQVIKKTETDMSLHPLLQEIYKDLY
In short: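 GeneBLAzer PPARg UAS-bla HEK293H cells, 5 h post-plating, exposed to compounds 17 h at 37C. LiveBLAzer B/G FRET substrate added for 1 h at room temperature; beta-lactamase reporter read by fluorescence intensity.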

[2] = qHTS assay to identify small molecule antagonists of the peroxisome proliferator-activated receptor gamma (PPARg) signaling pathway - cell viability counter screen (AID 743194); settings: Potency: co-treated with 50 nM rosiglitazone; also: nearly all actives have a fitted effect of over 55% in size; also: potency is read from the fitted curve at half-maximal effect
In short: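 Cytotoxicity counter screen in PPARg-bla HEK293H cells, same wells as reporter assay. Compounds plus 50 nM rosiglitazone (final) for 17 h at 37 C, then viability read by CellTiter-Glo luminescence.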

[3] = qHTS assay for small molecule agonists of the antioxidant response element (ARE) signaling pathway (AID 743202; active = well fitted activation curve with a large enough effect in the signal ratio in the repeat runs, not every such curve was filed as active; the % refers to the signal ratio; also: potency is read from the fitted curve at half-maximal effect)
In short: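 HepG2 ARE-bla reporter line, 2,000 cells/well; 5 h preincubation 37 C/5% CO2; compound (DMSO) 16 h 37 C; B/G FRET substrate 2 h RT; fluorescence intensity.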

[4] = qHTS assay for small molecule agonists of the antioxidant response element (ARE) signaling pathway - cell viability counter screen (AID 743203; calls by dose curve; also: nearly all actives have a fitted effect of over 55% in size; also: potency is read from the fitted curve at half-maximal effect)
In short: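 ATP content via CellTiter-Glo luminescence served as the viability measure. Cells: ARE-bla HepG2, 2,000 per well. Exposure: 16 hrs, 37C/5% CO2.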

[5] = qHTS assay for small molecule activators of the heat shock response signaling pathway - cell viability counter screen (AID 743209); also: nearly all actives have a fitted effect of over 50% in size; also: potency is read from the fitted curve at half-maximal effect
In short: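 Compounds dissolved in DMSO were added to overnight-plated HSE-bla HeLa cells and left 5 h at 37 C. Cell viability was quantified by luminescence using CellTiter-Glo.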

[6] = qHTS assay for small molecule activators of the heat shock response signaling pathway (AID 743210; active = well fitted activation curve with a large enough effect in the signal ratio in the repeat runs, with a control signal flat, not every such curve was filed as active; the % refers to the signal ratio;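 also: HeLa cells with beta-lactamase reporter driven by heat shock elements; series mostly up to about 63 µM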)
In short: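 Beta-lactamase reporter read-out: FRET substrate fluorescence after 2.5 h at RT, following 5 h compound treatment at 37 C of HeLa cells carrying HSE-driven bla reporter; quantitative HTS format.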

[7] = target: Peroxisome proliferator-activated receptor delta (Homo sapiens) (UniProt Q03181); experiment: qHTS assay to identify small molecule agonists of the peroxisome proliferator-activated receptor delta (PPARd) signaling pathway (AID 743212; calls by dose curve)
Peroxisome proliferator-activated receptor delta (Homo sapiens), sequence (Q03181 whole entry, looked up): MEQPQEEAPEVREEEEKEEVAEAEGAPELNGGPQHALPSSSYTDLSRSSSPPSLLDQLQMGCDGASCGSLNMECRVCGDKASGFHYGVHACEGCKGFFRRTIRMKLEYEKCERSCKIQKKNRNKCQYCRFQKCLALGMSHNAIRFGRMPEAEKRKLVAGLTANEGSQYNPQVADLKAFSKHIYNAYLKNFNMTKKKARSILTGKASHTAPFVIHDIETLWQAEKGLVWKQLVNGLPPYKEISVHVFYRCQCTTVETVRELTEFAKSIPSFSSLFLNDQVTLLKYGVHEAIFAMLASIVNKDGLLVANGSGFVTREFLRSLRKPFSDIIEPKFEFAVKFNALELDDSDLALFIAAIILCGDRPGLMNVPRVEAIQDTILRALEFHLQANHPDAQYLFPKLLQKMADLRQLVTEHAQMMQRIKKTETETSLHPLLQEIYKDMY
In short: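 Read-out: beta-lactamase FRET fluorescence after 2 h room-temperature incubation with LiveBLAzer B/G substrate. Cells were HEK293H carrying a UAS-bla reporter for PPARd, treated at 37 C with DMSO-dissolved compounds.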

[8] = qHTS assay to identify small molecule antagonists of the peroxisome proliferator-activated receptor delta (PPARd) signaling pathway - cell viability counter screen (AID 743213); also: nearly all actives have a fitted effect of over 50% in size; also: potency is read from the fitted curve at half-maximal effect
In short: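 HEK293H cells with the PPARd UAS-bla reporter, co-treated 17 h at 37 C with compounds and L165041 (300 nM final), were lysed with CellTiter-Glo. Luminescence indicated viable cell content.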

[9] = qHTS assay to identify small molecule agonists of the farnesoid-X-receptor (FXR) signaling pathway - cell viability counter screen (AID 743218); also: nearly all actives have a fitted effect of over 45% in size; also: potency is read from the fitted curve at half-maximal effect
In short: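 Quantitative HTS counter screen measuring ATP-based viability via CellTiter-Glo luminescence in HEK 293T cells carrying a UAS-driven beta-lactamase reporter, after 16 h compound exposure at 37 C.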

[10] = target: Vitamin D3 receptor (Homo sapiens) (UniProt P11473); experiment: qHTS assay to identify small molecule agonists of the vitamin D receptor (VDR) signaling pathway (AID 743222; calls by dose curve)
Vitamin D3 receptor (Homo sapiens), sequence (P11473 whole entry, looked up): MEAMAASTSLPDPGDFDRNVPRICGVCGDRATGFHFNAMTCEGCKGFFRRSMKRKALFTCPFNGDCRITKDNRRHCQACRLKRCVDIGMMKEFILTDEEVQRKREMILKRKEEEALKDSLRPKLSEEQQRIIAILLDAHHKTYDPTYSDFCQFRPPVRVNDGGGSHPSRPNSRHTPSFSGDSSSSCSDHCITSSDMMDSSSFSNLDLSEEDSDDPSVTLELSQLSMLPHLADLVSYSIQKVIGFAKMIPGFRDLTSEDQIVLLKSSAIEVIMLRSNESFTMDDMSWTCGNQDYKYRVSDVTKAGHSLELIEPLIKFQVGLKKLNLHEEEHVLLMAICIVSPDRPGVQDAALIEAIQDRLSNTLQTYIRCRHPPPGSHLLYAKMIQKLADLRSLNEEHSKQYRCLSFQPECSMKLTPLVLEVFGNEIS
In short: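 Tox21 cell reporter format: VDR-bla line, 16 h compound exposure in 5% CO2 at 37C, then fluorescence intensity after 2 h with LiveBLAzer B/G FRET substrate.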

[11] = target: Vitamin D3 receptor (Homo sapiens) (UniProt P11473); experiment: qHTS assay to identify small molecule antagonists of the vitamin D receptor (VDR) signaling pathway (AID 743223; active = well fitted inhibition curve with a large enough effect in the signal ratio in the repeat runs, not every such curve was filed as active; the % refers to the signal ratio)
In short: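 Quantitative HTS in VDR-bla reporter cells stimulated with 1alpha,25-dihydroxyvitamin D3, 3 nM final. Compound exposure 16 h, 37C, 5% CO2. Read-out: beta-lactamase FRET substrate fluorescence, 2 h RT.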

[12] = qHTS assay to identify small molecule that activate the aryl hydrocarbon receptor (AhR) signaling pathway - cell viability counter screen (AID 743086); also: nearly all actives have a fitted effect of over 45% in size; also: potency is read from the fitted curve at half-maximal effect
In short: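 HepG2-AhR-luc (HG2L7.5c1) cells, 4000/well, treated 24 h at 37 C with compound; viability measured as CellTiter-Fluor fluorescence after 30 min in the same wells as the luciferase read.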

[13] = target: Peroxisome proliferator-activated receptor gamma (Homo sapiens) (UniProt P37231); experiment: qHTS assay to identify small molecule agonists of the peroxisome proliferator-activated receptor gamma (PPARg) signaling pathway (AID 743094; active = well fitted activation curve with a large enough effect in the signal ratio in the repeat runs, not every such curve was filed as active; the % refers to the signal ratio)
In short: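 Agonism was assessed in a beta-lactamase reporter system, HEK293H cells with a stably integrated UAS-bla construct under PPARg control; the 17 h treatment at 37C preceded a 1 h room-temperature FRET substrate read.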

[14] = qHTS assay to identify small molecule agonists of the peroxisome proliferator-activated receptor delta (PPARd) signaling pathway - cell viability counter screen (AID 743211); also: nearly all actives have a fitted effect of over 55% in size; also: potency is read from the fitted curve at half-maximal effect
In short: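 Tox21 library compounds, delivered in DMSO, were incubated 17 h with PPARd-bla HEK293H cells; cytotoxicity was taken from CellTiter-Glo luminescence read 30 min after reagent addition.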

[15] = target: Peroxisome proliferator-activated receptor delta (Homo sapiens) (UniProt Q03181); experiment: qHTS assay to identify small molecule antagonists of the peroxisome proliferator-activated receptor delta (PPARd) signaling pathway (AID 743215; active = well fitted inhibition curve with a large enough effect in the signal ratio in the repeat runs, not every such curve was filed as active; the % refers to the signal ratio;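 also: cells stimulated with agonist L165041 at 300 nM final during compound exposure; series mostly up to about 62 µM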)
In short: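 Here, a reporter line (HEK293H, beta-lactamase under a UAS) measures PPARd signaling. Compounds are tested against agonist L165041 at 300 nM final concentration over 17 h at 37 C, with fluorescence read after substrate.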

[16] = target: Bile acid receptor (Homo sapiens) (UniProt Q96RI1); experiment: qHTS assay to identify small molecule antagonists of the farnesoid-X-receptor (FXR) signaling pathway (AID 743217; active = well fitted inhibition curve with a large enough effect in the signal ratio in the repeat runs, not every such curve was filed as active; the % refers to the signal ratio)
Bile acid receptor (Homo sapiens), sequence (Q96RI1 whole entry, looked up): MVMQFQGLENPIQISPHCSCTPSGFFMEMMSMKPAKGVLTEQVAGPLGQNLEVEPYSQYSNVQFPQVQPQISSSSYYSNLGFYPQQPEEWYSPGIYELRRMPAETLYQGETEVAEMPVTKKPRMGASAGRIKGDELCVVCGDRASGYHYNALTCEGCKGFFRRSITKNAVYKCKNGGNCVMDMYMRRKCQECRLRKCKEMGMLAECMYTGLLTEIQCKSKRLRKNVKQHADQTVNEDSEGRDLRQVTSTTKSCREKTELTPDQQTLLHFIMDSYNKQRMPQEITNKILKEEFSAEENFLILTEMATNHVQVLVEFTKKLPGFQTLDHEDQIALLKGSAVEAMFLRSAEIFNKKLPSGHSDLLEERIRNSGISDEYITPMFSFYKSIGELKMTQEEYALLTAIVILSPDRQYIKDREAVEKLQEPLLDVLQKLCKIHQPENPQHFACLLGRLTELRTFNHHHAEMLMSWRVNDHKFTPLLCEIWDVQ
In short: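 Test compounds are pin-transferred onto FXR-bla HEK 293T cells, then chenodeoxycholic acid is added at 50 uM final. After 16 h at 37 °C, LiveBLAzer B/G substrate is applied for 2 h at room temperature and fluorescence read.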

[17] = target: Bile acid receptor (Homo sapiens) (UniProt Q96RI1); experiment: qHTS assay to identify small molecule agonists of the farnesoid-X-receptor (FXR) signaling pathway (AID 743220; active = well fitted activation curve with a large enough effect in the signal ratio in the repeat runs, not every such curve was filed as active; the % refers to the signal ratio)
In short: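 FXR-UAS-bla HEK 293T cells carrying a UAS-driven beta-lactamase reporter were plated for 5 h at 37C/5% CO2, then exposed to DMSO-dissolved Tox21 10K compounds for 16 h at 37C. A LiveBLAzer B/G FRET substrate was loaded for 2 h at room temperature before fluorescence reading.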

[18] = qHTS assay to identify small molecule antagonists of the farnesoid-X-receptor (FXR) signaling pathway - cell viability counter screen (AID 743221; active = well fitted cell-killing curve with a large enough effect in the repeat runs, not every such curve was filed as active; also: nearly all actives have a fitted effect of over 50% in size; also: potency is read from the fitted curve at half-maximal effect)
In short: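 Cytotoxicity is taken from ATP luminescence (CellTiter-Glo, 30 min, room temperature) in FXR-bla HEK 293T cells previously incubated 16 h at 37 C with compound and chenodeoxycholic acid at 50 uM final.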

[19] = qHTS assay to identify aromatase inhibitors - cell viability counter screen (AID 743084);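 also: cells stimulated with testosterone during compound exposure; nearly all actives have a fitted effect of over 55% in size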; also: potency is read from the fitted curve at half-maximal effect
[20] = target: Aryl hydrocarbon receptor (Homo sapiens) (UniProt P35869); experiment: qHTS assay to identify small molecule that activate the aryl hydrocarbon receptor (AhR) signaling pathway (AID 743085);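 also: HG2L7.5c1 human HepG2 liver cells with stably integrated DRE-driven firefly reporter; series mostly up to about 70 µM; nearly all actives have a fitted effect of over 15% in size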
Aryl hydrocarbon receptor (Homo sapiens), sequence (P35869 whole entry, looked up): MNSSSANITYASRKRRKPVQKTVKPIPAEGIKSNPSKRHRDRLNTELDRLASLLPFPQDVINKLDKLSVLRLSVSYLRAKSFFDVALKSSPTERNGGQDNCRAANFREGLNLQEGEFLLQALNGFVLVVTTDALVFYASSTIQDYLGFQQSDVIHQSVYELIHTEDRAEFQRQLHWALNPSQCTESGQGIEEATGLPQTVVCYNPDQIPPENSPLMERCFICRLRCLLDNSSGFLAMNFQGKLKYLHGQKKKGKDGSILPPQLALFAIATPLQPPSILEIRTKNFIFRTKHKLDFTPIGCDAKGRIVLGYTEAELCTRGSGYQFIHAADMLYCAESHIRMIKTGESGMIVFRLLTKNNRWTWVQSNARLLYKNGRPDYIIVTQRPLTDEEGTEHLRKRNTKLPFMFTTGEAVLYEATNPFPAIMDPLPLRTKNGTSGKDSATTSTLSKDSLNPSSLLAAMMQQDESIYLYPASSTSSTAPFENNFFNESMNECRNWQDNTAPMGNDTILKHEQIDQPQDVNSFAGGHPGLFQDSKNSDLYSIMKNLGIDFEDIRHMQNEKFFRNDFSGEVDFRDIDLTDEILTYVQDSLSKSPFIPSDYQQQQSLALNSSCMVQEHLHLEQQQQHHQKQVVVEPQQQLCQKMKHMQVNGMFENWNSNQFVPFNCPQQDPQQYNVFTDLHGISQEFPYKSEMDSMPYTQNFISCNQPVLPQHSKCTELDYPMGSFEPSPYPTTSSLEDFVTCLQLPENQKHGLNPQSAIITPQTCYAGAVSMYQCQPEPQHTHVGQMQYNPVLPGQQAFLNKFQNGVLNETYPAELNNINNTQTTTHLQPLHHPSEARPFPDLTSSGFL
In short: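 A multiplexed format paired cell viability (CellTiter-Fluor fluorescence) with AhR-dependent luciferase output (ONE-Glo luminescence) in the same wells of HepG2 DRE-luc cells after 24 h compound exposure at 37C.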

Measured: Potency

O=C(CBr)Nc1ccc(Cl)cc1C(=O)c1ccccc1F
active: [3] 23.7 µM
inactive: [1] | [2] | [4] | [5] | [6] | [7] | [8] | [9] | [10] | [11]

Clc1cc(C(Cl)(Cl)Cl)cnc1Cl
active: [4] 61.1 µM | [5] 49 µM
not listed: [3] | [6] | [7] | [19] | [20]
inactive: all other assays above

CCCCC(O)(Cn1cncn1)c1ccc(Cl)cc1Cl (stereo not drawn)
active: [19] 68.5 µM | [14] 54.9 µM
inactive: [5] | [9] | [17]

Clc1ccc(C2(Cn3cncn3)CC(Br)CO2)c(Cl)c1 (stereo not drawn)
not listed: [12] | [13] | [16] | [17] | [20]
inactive: all other assays above

C=CC(=O)NCNC(=O)C=C
inactive: [12] | [4] | [6] | [14] | [18] | [10]

NCCCNCCCN
active: [8] 49.7 µM
inactive: [20] | [12] | [2] | [4] | [6] | [10]

CCC(C)(NC(=O)c1cc(Cl)c(C)c(Cl)c1)C(=O)CCl (stereo not drawn)
inactive: [20]
active: [2] 39.1 µM | [4] 21.8 µM | [14] 49.3 µM | [18] 55.3 µM

CC(=O)c1cc2c(cc1C)C(C)(C)C(C)CC2(C)C (stereo not drawn)
not listed: [1] | [3] | [5] | [10] | [16] | [19] | [20]
inactive: all other assays above

O=S1OC[C@@H]2[C@H](CO1)[C@]1(Cl)C(Cl)=C(Cl)[C@@]2(Cl)C1(Cl)Cl (stereo partly drawn)
inactive: [12] | [1] | [16] | [18] | [10]

CN1C[C@H](CNC(=O)OCc2ccccc2)C[C@@H]2c3cccc4c3c(cn4C)C[C@H]21
inactive: [1] | [5] | [6]
active: [12] 29.8 µM | [4] 33.5 µM | [14] 26.6 µM | [8] 13.3 µM | [9] 13.3 µM

C[C@]12CC[C@H]3[C@@H](CCC4=CC(=O)CC[C@@H]43)[C@@H]1CC[C@@H]2OC(=O)CCC1CCCCC1
inactive: [2] | [4] | [5] | [6] | [14] | [7] | [8] | [15] | [9] | [10] | [11]

CCn1cc[n+](C)c1
inactive: [12] | [2] | [3] | [4] | [5] | [14] | [8] | [9] | [18]

CCCCc1c(C)nc(NCC)nc1OS(=O)(=O)N(C)C
active: [3] 27.3 µM
not listed: [1] | [12] | [13] | [16] | [17] | [19] | [20]
inactive: all other assays above
